# Laboratory results from ChEMBL document CHEMBL3988442, “University of Dundee, Small-Polar-MMV Screening Library” (2021).
# Among all 48,000 compounds or so, about 13,000 (27%) showed an effect of 50% or more. The list shows a part of the results.
# Tested on: Wolbachia pipientis
# Assay: Anti-Wolbachia Cell-Based Screen
# Format: functional
# Parameters: scale not given: in the data most compounds retested in dose-response had high values
# Conditions: 5 µM
row,SMILES,Percent Effect [%]
1,Cl.NC(CC1CCCCC1)c1ccccc1 (stereo not drawn),-2.613
2,Cc1nc(CC(=O)N2CCN(Cc3ccc(C#N)cc3)CC2)cs1,-1.564
3,COc1ccc(CNC(C)Cn2cccn2)cc1OC (stereo not drawn),104.4
4,CC(C)c1cc(N2CCCC3(CCN(C)C3)C2)ncn1 (stereo not drawn),23.89
5,O=C(Cc1cccs1)N1C[C@@H]2OCCN(CC3CCCO3)[C@@H]2C1.O=C(O)C(F)(F)F (stereo partly drawn),-0.9645
6,O=C(O)C(F)(F)F.O=C(O)C(F)(F)F.c1cc(CO[C@@H]2CN(Cc3ccoc3)[C@@H]3CCCO[C@@H]32)ccn1,101.1
7,CCN1CCCC12CCN(Cc1cccnc1OC)CC2.O=C(O)C(F)(F)F.O=C(O)C(F)(F)F,9.255
8,Cc1nc(CN2CCC23CCN(C(=O)c2ccncc2)CC3)cs1,-6.735
9,CCOc1ncccc1C(=O)N1CCN(C)C2(CCN(C)CC2)C1,-9.489
10,CNC(=O)[C@@H]1C[C@H]2CN(C(=O)c3ccccn3)C[C@H]2N1C(C)C,-10.28
11,CNC(=O)[C@@H]1C[C@H]2CN(Cc3c(C)noc3C)C[C@H]2N1C(C)C.O=C(O)C(F)(F)F.O=C(O)C(F)(F)F,-23.54
12,CC(C)(C)c1cc(=O)[nH]c(C2(N)CCCC2)n1,3.211
13,O=C(c1ccco1)N1CCN2C[C@H](Oc3cncnc3)C[C@H]2C1,1.787
14,Cc1ccc(C(=O)N2C[C@H]3CNC[C@H]3C2)cn1,11.13
15,O=C1Nc2ccccc2CC12CCCN2Cc1cccnc1 (stereo not drawn),106.6
16,O=c1c2ccccc2cnn1Cc1cncn1C1CC1,94.68
17,O=C(c1cnn2c1OCCC2)N1CCC2(CC1)OCCO2,-3.54
18,O=C(O)C(F)(F)F.O=C(O)C(F)(F)F.c1cnc(N2CCCC3(CCN(CC4CC4)C3)C2)nc1 (stereo not drawn),-2.531
19,O=S(=O)(NC[C@H]1C[C@@H]2CCN1C[C@@H]2CN1CCCC1)c1ccc(Cl)cc1,14.89
20,O=C(Cc1ccccn1)N1C[C@H]2CN(Cc3ccccn3)C[C@H]2C1,97.89
21,O=C(NC1CCC1)[C@H]1C[C@H]2NCCO[C@@H]2C1,-2.9

row,SMILES,Percent Effect [%]
1,Cc1cccc(CO[C@@H]2CC[C@H]3[C@H]2OCCN3Cc2ccsc2)n1.O=C(O)C(F)(F)F.O=C(O)C(F)(F)F,-22.6
2,CN(Cc1nc(C2CC2)no1)C(=O)CN1CC(c2ccccc2)CC1=O (stereo not drawn),-16.31
3,O=C1CO[C@H]2CN(Cc3cccnc3)C[C@H]2N1,0.8904
4,COCCN1CC[C@]2(CN(Cc3ccccn3)C[C@H]2C)C1=O.O=C(O)C(F)(F)F.O=C(O)C(F)(F)F,-7.652
5,O=C(O)C(F)(F)F.O=C(O)C(F)(F)F.c1cnc2c(c1)CN(C1CCOC1)CCN2CC1CC1 (stereo not drawn),-0.9537
6,Cl.Cl.Cn1cc(C(=O)NCc2cncc3c2CCNC3)cn1,102.3
7,CCNCCc1nc2cc(F)ccc2[nH]1.Cl,-10.45
8,Cn1nc(CN2CCCCC(N)C2)c2c(Cl)cccc21 (stereo not drawn),-4.304
9,COCCCNC(=O)c1cn(C(C)(C)C)c2ncccc12,120.5
10,O=C(O)C(F)(F)F.O=C(c1ccncc1F)N1C[C@@H]2OCCN(CC3CC3)[C@@H]2C1,-13.64
11,CC(C)C(=O)N1CCCC2(CCCN2Cc2cccnc2)C1 (stereo not drawn),-11.99
12,Cc1n[nH]c2c1C(c1cnn(C)c1)SCC(=O)N2 (stereo not drawn),12.5
13,CCCN1C[C@H]2CC[C@@H]1CN(C(=O)Cn1c(C)cc(C)nc1=O)C2,-4.771
14,CC(=O)C1(c2ccccc2)CCN(C(=O)C2CNCCO2)CC1 (stereo not drawn),2.674
15,O=C(O)C(F)(F)F.O=C(O)C(F)(F)F.c1cnc(NC[C@H]2OC[C@@H]3CCN(Cc4ccsc4)C[C@@H]32)nc1,103.6
16,Cc1noc(C)c1CN1C[C@@H](OCC(=O)N(C)C)[C@H]2OCCC[C@H]21,-2.894
17,O=C(O)C(F)(F)F.O=C(O)C(F)(F)F.O=C1CC2(CCN(Cc3cccnc3)C2)CN1c1cccc(F)c1 (stereo not drawn),15.74
18,Cc1cc(CC(=O)N2CCN(CC(C)C)[C@@H]3CS(=O)(=O)C[C@@H]32)ccc1F,-16.98
19,CC(C)C(NC(=O)c1ccccc1)C(=O)N1CCC2(CC1)OCCO2 (stereo not drawn),-14.78
20,O=C(c1cn(Cc2ccccc2)c2ncccc12)N1CCCCC1,137.3
21,N#Cc1cccc(C(=O)NS(=O)(=O)c2ccc(C#N)c(Cl)c2)c1,-1.961

row,SMILES,Percent Effect [%]
1,O=C(O)C(F)(F)F.O=C(O)C(F)(F)F.OCCN1CC2(CCN(c3ccccc3)C2)C1,6.244
2,Cc1nnc([C@H]2CC[C@@H]3[C@@H](CCN3Cc3c(C)noc3C)O2)o1,0.6834
3,CC(C)C(NC(=O)c1ccco1)C(=O)N1CCC2(CC1)OCCO2 (stereo not drawn),-15.39
4,Cc1cc(C)c(CNc2ncnc3c2cnn3C)c(=O)[nH]1,-6.133
5,O=C(O)C(F)(F)F.c1cnc(N2CCOCC3(CN(Cc4cc[nH]n4)CCO3)C2)nc1 (stereo not drawn),10.86
6,C[C@H]1CN2C[C@H](O)CC2CN1Cc1ccncc1 (stereo partly drawn),120.2
7,Cc1c(C2N3C[C@]4(C)CN2C[C@](C)(C3)C4=O)[nH]c(=O)[nH]c1=O (stereo partly drawn),140.1
8,O=C(O)C(F)(F)F.O=C(O)C(F)(F)F.c1cnc(N2CCC3(COCCN(CC4CC4)C3)C2)nc1 (stereo not drawn),-6.749
9,CN1CCCC(c2ccc(N3CCOCC3)cn2)C1.Cl (stereo not drawn),96.78
10,Cn1c(=O)n(C)c2cc(C3SCC(=O)Nc4ccsc43)ccc21 (stereo not drawn),27.99
11,O=C(NC[C@H]1C[C@@H]2CCN1C[C@@H]2CN1CCOCC1)Nc1ccsc1,0.8179
12,CN1CCCC1c1ccc(N2CCOCC2)cn1 (stereo not drawn),81.49
13,CC(Cn1cccn1)NCc1csc2c1CCCC2 (stereo not drawn),12.25
14,O=C(N[C@H]1COC[C@@H]1N1CCCC1)c1c[nH]nc1C1CCCCC1,3.503
15,CCn1ccnc1CN1CCCN(C(=O)Cc2ccccc2C)CC1,129.6
16,Cc1ccc(N2CC[C@@H]3CN(Cc4c[nH]cn4)C[C@@H]3C2)nn1,-8.039
17,O=C(c1ccno1)N1CC[C@@H]2CN(C3CCOCC3)CCO[C@@H]2C1,85.56
18,Cl.Cl.O=C1NC2(CCNCC2)CC1c1ccncc1 (stereo not drawn),-8.002
19,O=C(CC(F)(F)F)N1C[C@H]2CCN[C@H]2C1,92.17
20,CN(C)CCN(Cc1ccco1)C(=O)Cc1cn2ccsc2n1,1.866
21,N#Cc1ccc(NC2CCN(c3ncccn3)CC2)cc1Cl,-9.238

row,SMILES,Percent Effect [%]
1,O=C(c1csc(-c2ncccn2)n1)N1CCN2CCCCC2C1 (stereo not drawn),-3.286
2,COc1ccccc1OCCCN1CC=C(c2cnn(C)c2)CC1,5.6
3,CCc1nc(CC(=O)N2CCCC2CN2CCCC2)cs1 (stereo not drawn),-9.906
4,CCN1CCC2(CC1)C(=O)Nc1ccc(C(=O)NC)cc12.O=C(O)C(F)(F)F,117.8
5,COCCN1C[C@@H]2COC[C@@H](CC(=O)NCc3cccnc3)[C@@H]2C1.O=C(O)C(F)(F)F.O=C(O)C(F)(F)F,24.5
6,c1coc(CN2CC[C@@H]3O[C@@H](COCc4ccncc4)CC[C@@H]32)c1,67.65
7,c1cc(CN2CCSC3(CCCCC3)C2)no1,-28.1
8,CCN1CCC2(CC1)CN(CCO)c1ccccc12,-10.11
9,Cl.Cl.c1cnc(NCc2cncc3c2CCN(CC2CC2)C3)nc1,93.82
10,Cc1ccccc1CC(=O)N1C[C@@H](O)[C@H](N2CCC(F)(F)CC2)C1,138.7
11,Cc1cc(CN2CC[C@H]3[C@H]2CCN3C)oc1C.O=C(O)C(F)(F)F.O=C(O)C(F)(F)F,2.968
12,Cc1ccccc1CC(C)NCc1c(C)nn(C)c1N1CCOCC1.Cl (stereo not drawn),6.405
13,Cc1noc(C)c1CN1CCCC2(CCN(CC3CCCC3)C2)C1.O=C(O)C(F)(F)F (stereo not drawn),102.6
14,COCCN1CC[C@]2(CN(Cc3cccnc3)C[C@H]2C)C1=O.O=C(O)C(F)(F)F.O=C(O)C(F)(F)F,106.1
15,CC(C)N(C)Cc1cncc2c1CCN(CC1CC1)C2.Cl.Cl.Cl,102.9
16,Cl.O=C(Nc1ccccc1)C1=NOC2(CCNCC2)C1,-4.719
17,O=C1NCC2(CCCN(Cc3ccncc3)C2)Oc2ccccc21 (stereo not drawn),106
18,Cc1ncsc1CN1CCO[C@H]2[C@H](Oc3ccccn3)CC[C@@H]21.O=C(O)C(F)(F)F.O=C(O)C(F)(F)F,-5.284
19,N#Cc1ccc(N2CCC(OC3CCOCC3)CC2)cc1Cl,-7.664
20,Cn1cc(CN2C[C@@H]3CCC[C@@H](OCc4cccnc4)[C@@H]3C2)cn1,52.17
